# Measurements taken from publication PMC7862700, “An all-to-all approach to the identification of sequence-specific readers for epigenetic DNA modifications on cytosine”.
# What was measured:
# Experiment in all cases: DAPPL (digital affinity profiling via proximity ligation, sequencing); 10 mM Tris-HCl pH 7.5, 50 mM NaCl, 1 mM DTT, 4% glycerol, room temperature, 30 min; GST-TFs on glutathione beads, 16-mer random dsDNA library, 0.1% formaldehyde crosslink after washing; high values mean tight binding
# [1] = molecular target: T1, FLI1 (Homo sapiens, UniProt Q01543 1-452); conditions: protein: recombinant; tags: N-terminal GST; dsDNA, one strand shown
# T1 sequence: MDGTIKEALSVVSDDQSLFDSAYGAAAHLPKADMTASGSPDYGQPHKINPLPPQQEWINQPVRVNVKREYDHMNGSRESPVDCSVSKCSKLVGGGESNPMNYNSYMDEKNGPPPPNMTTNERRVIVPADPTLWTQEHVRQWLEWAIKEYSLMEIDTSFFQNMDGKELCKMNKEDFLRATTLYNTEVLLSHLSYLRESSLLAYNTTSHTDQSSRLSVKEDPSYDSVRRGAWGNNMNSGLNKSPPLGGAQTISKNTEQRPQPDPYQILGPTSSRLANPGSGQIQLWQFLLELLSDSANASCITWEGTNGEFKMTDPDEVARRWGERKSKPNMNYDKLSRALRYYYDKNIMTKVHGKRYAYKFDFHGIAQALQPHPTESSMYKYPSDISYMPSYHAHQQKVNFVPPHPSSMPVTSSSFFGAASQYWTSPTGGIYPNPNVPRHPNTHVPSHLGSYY
# In short: (§1)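 Binding signal is defined as a hexamer's read frequency for one factor over its frequency for the tag-only sample. To obtain reads, GST-fused human transcription factors were expressed in yeast, captured on glutathione beads, barcoded with DNA and pooled with that sample. Pools met 200 nmole of a 16-mer random double-stranded DNA library in Tris/NaCl/DTT/glycerol buffer for 30 min at room temperature before washing, 0.1% formaldehyde crosslinking, proximity ligation (BsaI/T4 ligase, 1 h, 37 °C), PCR and Illumina NextSeq500 sequencing.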
# [2] = molecular target: T2, ELK1 (Homo sapiens, UniProt P19419 1-428); conditions: protein: recombinant; tags: N-terminal GST; dsDNA, one strand shown
# T2 sequence: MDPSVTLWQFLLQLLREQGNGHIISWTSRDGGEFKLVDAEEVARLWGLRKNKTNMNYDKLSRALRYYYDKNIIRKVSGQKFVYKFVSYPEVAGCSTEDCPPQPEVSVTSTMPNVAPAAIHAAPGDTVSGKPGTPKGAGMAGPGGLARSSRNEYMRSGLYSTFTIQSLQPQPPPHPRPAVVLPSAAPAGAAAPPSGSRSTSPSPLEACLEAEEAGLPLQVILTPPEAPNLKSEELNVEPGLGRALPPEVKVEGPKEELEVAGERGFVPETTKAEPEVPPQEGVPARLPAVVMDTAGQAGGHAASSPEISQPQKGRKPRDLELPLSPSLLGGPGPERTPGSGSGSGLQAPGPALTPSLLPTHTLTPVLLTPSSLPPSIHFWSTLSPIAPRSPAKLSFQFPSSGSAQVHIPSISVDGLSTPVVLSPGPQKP
# In short: as §1
# [3] = molecular target: T3, GABPA (Homo sapiens, UniProt Q06546 1-454); conditions: protein: recombinant; tags: N-terminal GST; dsDNA, one strand shown
# T3 sequence: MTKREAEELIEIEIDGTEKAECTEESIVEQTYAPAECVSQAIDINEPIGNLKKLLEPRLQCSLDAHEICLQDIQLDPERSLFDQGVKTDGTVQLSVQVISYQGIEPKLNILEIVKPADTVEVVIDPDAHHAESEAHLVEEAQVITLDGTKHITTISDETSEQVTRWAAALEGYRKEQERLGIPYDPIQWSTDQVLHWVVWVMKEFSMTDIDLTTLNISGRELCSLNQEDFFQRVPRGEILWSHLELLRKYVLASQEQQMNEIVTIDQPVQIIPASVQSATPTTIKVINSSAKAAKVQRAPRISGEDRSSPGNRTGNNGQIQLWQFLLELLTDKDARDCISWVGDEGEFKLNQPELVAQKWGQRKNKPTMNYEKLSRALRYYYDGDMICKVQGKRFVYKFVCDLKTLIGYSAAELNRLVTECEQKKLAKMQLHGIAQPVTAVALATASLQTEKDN
# In short: as §1
# [4] = molecular target: T4, ERG (Homo sapiens, UniProt P11308 1-479); conditions: protein: recombinant; tags: N-terminal GST; dsDNA, one strand shown
# T4 sequence: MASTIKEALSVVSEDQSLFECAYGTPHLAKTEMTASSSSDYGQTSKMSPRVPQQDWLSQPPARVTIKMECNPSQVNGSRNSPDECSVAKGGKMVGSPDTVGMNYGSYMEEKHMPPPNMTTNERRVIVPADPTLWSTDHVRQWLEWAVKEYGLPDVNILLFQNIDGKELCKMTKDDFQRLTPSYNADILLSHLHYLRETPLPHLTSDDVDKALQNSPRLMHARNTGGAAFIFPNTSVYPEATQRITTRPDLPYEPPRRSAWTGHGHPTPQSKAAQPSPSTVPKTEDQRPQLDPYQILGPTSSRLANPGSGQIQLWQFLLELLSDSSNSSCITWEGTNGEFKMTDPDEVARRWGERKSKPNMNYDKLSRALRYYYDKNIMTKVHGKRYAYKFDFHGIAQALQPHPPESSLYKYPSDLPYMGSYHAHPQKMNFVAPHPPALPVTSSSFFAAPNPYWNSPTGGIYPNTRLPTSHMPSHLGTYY
# In short: as §1
# [5] = molecular target: ELF1 (Homo sapiens, UniProt P32519 1-619); conditions: protein: recombinant; tags: N-terminal GST; dsDNA, one strand shown
# ELF1, sequence (P32519 whole entry): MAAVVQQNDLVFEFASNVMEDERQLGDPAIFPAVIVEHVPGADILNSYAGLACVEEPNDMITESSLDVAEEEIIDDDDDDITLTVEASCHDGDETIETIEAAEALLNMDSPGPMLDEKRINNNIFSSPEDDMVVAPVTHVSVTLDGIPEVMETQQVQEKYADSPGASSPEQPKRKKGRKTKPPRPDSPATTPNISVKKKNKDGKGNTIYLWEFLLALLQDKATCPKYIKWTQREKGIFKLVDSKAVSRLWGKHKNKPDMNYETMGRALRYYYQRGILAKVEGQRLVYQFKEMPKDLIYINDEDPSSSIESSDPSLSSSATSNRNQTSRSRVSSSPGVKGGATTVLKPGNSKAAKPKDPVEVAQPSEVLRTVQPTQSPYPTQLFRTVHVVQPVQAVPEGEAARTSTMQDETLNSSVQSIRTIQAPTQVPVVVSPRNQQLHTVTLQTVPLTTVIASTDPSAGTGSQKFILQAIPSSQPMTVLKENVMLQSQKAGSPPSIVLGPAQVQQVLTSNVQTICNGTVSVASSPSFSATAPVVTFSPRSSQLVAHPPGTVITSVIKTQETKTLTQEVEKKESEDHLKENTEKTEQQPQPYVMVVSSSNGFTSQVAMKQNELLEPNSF
# In short: as §1
# [6] = molecular target: T5, EHF (Homo sapiens, UniProt Q9NZC4 1-300); conditions: protein: recombinant; tags: N-terminal GST; dsDNA, one strand shown
# T5 sequence: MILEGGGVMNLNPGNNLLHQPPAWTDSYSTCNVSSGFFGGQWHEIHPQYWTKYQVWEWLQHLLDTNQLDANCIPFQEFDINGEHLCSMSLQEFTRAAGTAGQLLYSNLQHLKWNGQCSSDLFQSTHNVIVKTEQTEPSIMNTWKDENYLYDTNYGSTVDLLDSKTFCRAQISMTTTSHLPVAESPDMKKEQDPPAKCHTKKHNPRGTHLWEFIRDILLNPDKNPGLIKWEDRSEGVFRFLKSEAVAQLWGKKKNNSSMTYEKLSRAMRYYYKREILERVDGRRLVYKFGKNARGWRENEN
# In short: as §1
# [7] = molecular target: SPI1 (Homo sapiens, UniProt P17947 1-270); conditions: protein: recombinant; tags: N-terminal GST; dsDNA, one strand shown
# In short: as §1
# [8] = molecular target: SPIB (Homo sapiens, UniProt Q01892 1-262); conditions: protein: recombinant; tags: N-terminal GST; dsDNA, one strand shown
# SPIB, sequence (Q01892 whole entry): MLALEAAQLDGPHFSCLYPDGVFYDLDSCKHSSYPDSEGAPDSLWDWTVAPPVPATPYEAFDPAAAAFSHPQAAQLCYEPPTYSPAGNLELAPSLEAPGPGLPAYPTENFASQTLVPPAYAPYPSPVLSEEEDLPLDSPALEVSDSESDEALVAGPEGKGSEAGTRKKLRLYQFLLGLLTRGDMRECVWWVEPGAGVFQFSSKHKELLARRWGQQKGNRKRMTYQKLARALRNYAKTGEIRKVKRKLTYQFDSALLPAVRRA
# In short: as §1
# [9] = molecular target: T6, ELK3 (Homo sapiens, UniProt P41970 1-407); conditions: protein: recombinant; tags: N-terminal GST; dsDNA, one strand shown
# T6 sequence: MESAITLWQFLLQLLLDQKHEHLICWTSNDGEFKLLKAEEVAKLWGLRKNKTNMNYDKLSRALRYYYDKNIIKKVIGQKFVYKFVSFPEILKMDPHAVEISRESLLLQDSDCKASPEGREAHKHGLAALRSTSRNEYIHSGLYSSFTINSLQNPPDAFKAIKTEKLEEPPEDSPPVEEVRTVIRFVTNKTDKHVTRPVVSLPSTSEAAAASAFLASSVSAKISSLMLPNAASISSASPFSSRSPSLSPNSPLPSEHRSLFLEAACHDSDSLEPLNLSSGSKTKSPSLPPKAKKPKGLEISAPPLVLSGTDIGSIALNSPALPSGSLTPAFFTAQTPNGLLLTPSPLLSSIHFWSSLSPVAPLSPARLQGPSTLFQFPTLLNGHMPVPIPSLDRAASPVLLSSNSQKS
# In short: as §1
# [10] = molecular target: T7, FEV (Homo sapiens, UniProt Q99581 1-238); conditions: protein: recombinant; tags: N-terminal GST; dsDNA, one strand shown
# T7 sequence: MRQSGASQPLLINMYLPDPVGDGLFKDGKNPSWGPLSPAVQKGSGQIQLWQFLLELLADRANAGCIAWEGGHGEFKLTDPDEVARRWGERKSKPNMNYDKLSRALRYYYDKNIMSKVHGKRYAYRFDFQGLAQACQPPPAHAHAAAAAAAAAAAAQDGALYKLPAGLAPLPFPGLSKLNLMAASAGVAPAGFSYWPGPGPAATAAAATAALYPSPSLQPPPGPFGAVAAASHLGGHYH
# In short: as §1
# [11] = molecular target: ETV5 (Homo sapiens, UniProt P41161 1-510); conditions: protein: recombinant; tags: N-terminal GST; dsDNA, one strand shown
# ETV5, sequence (P41161 whole entry): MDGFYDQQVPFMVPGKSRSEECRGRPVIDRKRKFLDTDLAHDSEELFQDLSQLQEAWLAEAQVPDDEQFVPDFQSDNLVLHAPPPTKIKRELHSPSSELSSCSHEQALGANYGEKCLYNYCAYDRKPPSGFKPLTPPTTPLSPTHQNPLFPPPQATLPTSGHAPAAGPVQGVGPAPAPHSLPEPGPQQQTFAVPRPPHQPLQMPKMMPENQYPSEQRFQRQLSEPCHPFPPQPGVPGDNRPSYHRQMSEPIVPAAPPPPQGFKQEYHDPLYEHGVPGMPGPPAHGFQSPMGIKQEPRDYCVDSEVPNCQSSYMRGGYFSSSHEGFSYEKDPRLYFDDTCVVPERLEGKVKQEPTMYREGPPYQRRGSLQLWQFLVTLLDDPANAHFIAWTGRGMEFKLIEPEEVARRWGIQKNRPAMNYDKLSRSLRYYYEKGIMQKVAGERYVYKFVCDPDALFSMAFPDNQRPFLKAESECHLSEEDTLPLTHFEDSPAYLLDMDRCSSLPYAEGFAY
# In short: as §1
# [12] = molecular target: HSF1 (Homo sapiens, UniProt Q00613 1-529); conditions: protein: recombinant; tags: N-terminal GST; chain copies: 3; dsDNA, one strand shown
# HSF1, sequence (Q00613 whole entry): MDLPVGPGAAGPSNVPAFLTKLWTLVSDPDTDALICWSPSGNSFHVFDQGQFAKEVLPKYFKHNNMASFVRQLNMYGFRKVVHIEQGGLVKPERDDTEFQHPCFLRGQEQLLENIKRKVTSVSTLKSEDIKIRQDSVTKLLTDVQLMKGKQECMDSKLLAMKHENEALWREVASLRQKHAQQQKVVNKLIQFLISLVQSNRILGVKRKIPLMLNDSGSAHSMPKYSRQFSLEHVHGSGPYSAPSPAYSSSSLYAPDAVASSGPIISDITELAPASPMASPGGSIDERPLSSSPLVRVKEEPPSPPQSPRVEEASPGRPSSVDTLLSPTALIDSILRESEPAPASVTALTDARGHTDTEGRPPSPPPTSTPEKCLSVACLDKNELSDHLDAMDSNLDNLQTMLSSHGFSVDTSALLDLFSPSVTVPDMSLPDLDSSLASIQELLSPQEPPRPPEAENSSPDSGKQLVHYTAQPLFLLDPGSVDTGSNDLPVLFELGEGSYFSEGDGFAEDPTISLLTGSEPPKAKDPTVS
# In short: as §1
# [13] = molecular target: T8, SPIC (Homo sapiens, UniProt Q8N5J4 1-248); conditions: protein: recombinant; tags: N-terminal GST; dsDNA, one strand shown
# T8 sequence: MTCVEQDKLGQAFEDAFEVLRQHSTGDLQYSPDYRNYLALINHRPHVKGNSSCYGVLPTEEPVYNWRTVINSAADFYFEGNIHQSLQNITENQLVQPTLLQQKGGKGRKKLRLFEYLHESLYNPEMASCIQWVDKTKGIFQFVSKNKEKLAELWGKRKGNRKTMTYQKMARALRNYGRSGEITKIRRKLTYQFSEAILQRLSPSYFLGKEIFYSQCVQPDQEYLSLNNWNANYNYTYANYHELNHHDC
# In short: as §1
# [14] = molecular target: ELF4 (Homo sapiens, UniProt Q99607 1-663); conditions: protein: recombinant; tags: N-terminal GST; dsDNA, one strand shown
# ELF4, sequence (Q99607 whole entry): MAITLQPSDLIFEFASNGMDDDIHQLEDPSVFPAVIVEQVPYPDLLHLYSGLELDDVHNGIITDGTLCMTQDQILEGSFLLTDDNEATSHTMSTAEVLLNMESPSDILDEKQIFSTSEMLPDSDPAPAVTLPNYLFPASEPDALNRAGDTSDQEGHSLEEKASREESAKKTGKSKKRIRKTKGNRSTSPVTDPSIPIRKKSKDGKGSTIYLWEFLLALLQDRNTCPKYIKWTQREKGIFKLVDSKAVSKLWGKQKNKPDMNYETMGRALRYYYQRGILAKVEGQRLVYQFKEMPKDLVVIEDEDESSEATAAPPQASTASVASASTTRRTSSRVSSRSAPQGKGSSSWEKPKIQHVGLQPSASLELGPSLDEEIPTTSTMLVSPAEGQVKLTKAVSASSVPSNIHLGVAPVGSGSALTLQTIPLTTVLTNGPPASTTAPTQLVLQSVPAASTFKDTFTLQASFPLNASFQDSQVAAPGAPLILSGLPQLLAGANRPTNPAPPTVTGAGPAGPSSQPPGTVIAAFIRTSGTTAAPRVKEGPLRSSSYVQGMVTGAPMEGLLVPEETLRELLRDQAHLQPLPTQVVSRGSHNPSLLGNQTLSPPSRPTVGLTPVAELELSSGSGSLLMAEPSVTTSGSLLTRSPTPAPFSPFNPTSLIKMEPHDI
# In short: as §1
# [15] = molecular target: T9, ELK4 (Homo sapiens, UniProt P28324-2 1-405); conditions: protein: recombinant; tags: N-terminal GST; dsDNA, one strand shown
# T9 sequence: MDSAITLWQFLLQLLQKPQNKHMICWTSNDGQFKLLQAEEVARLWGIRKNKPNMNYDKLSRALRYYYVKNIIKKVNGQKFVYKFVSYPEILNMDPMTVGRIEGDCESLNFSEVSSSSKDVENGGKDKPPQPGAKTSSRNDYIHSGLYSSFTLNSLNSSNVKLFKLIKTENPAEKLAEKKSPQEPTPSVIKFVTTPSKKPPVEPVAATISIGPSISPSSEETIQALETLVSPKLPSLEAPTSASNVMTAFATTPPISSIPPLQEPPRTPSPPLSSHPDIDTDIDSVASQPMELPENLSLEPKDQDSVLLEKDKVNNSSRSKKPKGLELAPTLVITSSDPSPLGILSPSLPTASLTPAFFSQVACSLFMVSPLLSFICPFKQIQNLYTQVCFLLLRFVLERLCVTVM
# In short: as §1
# [16] = molecular target: T10, ETV2 (Homo sapiens, UniProt O00321 1-342); conditions: protein: recombinant; tags: N-terminal GST; dsDNA, one strand shown
# T10 sequence: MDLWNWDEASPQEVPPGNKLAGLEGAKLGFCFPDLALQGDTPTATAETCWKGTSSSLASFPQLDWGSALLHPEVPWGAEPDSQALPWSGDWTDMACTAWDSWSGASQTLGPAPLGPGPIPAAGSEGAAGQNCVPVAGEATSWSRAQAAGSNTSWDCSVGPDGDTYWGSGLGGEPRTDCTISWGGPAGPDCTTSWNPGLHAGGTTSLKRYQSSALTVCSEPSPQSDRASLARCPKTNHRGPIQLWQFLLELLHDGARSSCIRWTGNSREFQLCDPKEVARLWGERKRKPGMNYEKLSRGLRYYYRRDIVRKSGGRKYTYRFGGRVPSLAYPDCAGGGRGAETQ
# In short: as §1
# [17] = molecular target: T11, ELF3 (Homo sapiens, UniProt P78545 1-371); conditions: protein: recombinant; tags: N-terminal GST; dsDNA, one strand shown
# T11 sequence: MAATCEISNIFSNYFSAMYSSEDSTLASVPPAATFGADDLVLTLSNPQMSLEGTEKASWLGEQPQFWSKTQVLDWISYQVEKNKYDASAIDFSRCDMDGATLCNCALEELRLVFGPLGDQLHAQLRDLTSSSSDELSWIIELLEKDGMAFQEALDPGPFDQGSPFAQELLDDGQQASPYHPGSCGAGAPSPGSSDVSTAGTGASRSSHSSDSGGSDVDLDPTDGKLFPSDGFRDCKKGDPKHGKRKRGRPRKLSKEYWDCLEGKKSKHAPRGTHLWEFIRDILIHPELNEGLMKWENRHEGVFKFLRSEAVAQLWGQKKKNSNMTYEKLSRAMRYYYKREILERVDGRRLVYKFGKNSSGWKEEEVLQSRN
# In short: as §1
# [18] = molecular target: CRX (Homo sapiens, UniProt O43186 1-299); conditions: protein: recombinant; tags: N-terminal GST; dsDNA, one strand shown
# CRX, sequence (O43186 whole entry): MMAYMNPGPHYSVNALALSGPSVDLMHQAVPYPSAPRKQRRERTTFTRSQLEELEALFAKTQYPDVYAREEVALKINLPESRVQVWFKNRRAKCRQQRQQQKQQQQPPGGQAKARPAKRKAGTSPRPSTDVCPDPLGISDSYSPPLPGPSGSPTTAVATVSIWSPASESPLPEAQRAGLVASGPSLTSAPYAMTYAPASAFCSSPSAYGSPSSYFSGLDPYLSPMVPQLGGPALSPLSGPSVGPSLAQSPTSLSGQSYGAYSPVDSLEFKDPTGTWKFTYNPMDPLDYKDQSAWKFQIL
# In short: as §1
# [19] = molecular target: ETV1 (Homo sapiens, UniProt P50549 1-477); conditions: protein: recombinant; tags: N-terminal GST; dsDNA, one strand shown
# ETV1, sequence (P50549 whole entry): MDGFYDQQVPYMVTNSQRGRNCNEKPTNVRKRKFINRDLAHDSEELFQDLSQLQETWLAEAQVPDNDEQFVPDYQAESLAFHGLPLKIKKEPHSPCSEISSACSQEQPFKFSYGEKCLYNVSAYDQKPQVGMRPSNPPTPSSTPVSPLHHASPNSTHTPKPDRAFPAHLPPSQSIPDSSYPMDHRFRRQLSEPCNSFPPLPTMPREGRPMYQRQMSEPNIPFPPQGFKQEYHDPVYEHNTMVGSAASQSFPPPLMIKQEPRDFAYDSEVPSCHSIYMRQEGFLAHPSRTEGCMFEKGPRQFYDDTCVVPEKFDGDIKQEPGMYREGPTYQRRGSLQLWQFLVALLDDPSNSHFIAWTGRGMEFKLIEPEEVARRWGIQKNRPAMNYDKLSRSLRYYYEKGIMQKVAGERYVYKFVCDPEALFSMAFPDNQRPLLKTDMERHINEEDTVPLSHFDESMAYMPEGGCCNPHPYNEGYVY
# In short: as §1
sequence,measurement,setting,value
GCCTTC,binding signal,[1],"1.41 fold enrichment (6-mer frequency, TF over GST control)"
same,binding signal,[2],"1.51 fold enrichment (6-mer frequency, TF over GST control)"
same,binding signal,[3],"1.54 fold enrichment (6-mer frequency, TF over GST control)"
same,binding signal,[4],"1.52 fold enrichment (6-mer frequency, TF over GST control)"
same,binding signal,[5],"1.58 fold enrichment (6-mer frequency, TF over GST control)"
same,binding signal,[6],"1.43 fold enrichment (6-mer frequency, TF over GST control)"
same,binding signal,[7],"1.39 fold enrichment (6-mer frequency, TF over GST control)"
same,binding signal,[8],"1.54 fold enrichment (6-mer frequency, TF over GST control)"
same,binding signal,[9],"1.52 fold enrichment (6-mer frequency, TF over GST control)"
same,binding signal,[10],"1.57 fold enrichment (6-mer frequency, TF over GST control)"
same,binding signal,[11],"1.56 fold enrichment (6-mer frequency, TF over GST control)"
same,binding signal,[12],"1.49 fold enrichment (6-mer frequency, TF over GST control)"
same,binding signal,[13],"1.71 fold enrichment (6-mer frequency, TF over GST control)"
same,binding signal,[14],"1.6 fold enrichment (6-mer frequency, TF over GST control)"
same,binding signal,[15],"1.64 fold enrichment (6-mer frequency, TF over GST control)"
same,binding signal,[16],"1.63 fold enrichment (6-mer frequency, TF over GST control)"
same,binding signal,[17],"1.41 fold enrichment (6-mer frequency, TF over GST control)"
same,binding signal,[18],"1.2 fold enrichment (6-mer frequency, TF over GST control)"
same,binding signal,[19],"1.66 fold enrichment (6-mer frequency, TF over GST control)"
